As a reminder, the inhibition is the relative decrease from the control value, in per cent.

The results in this text go back to PubChem BioAssay AID652141 (The Scripps Research Institute Molecular Screening Center, 2013).

Each structure is given as a SMILES string. Screen size: about 5,600 compounds; about 4,500 (80%) were called active. The set was probably picked from earlier hits. Not all results are given here. A number with no mark means an inactive call. No stated cut-off is given here; in the data, active means inhibition above about 10%; inactive means the rest.

A short description of this assay: GDH-TPI coupling enzyme inhibitors, artefact control for M. tuberculosis FBA inhibitor project, biochemical, fluorescence, high throughput (AID 652141). Particulars: GDH-TPI coupled enzyme counterscreen, at 1 µM, stronger effect = higher value. For orientation: Counterscreens check selectivity or assay interference.
Take `Oc1ccc(Br)cc1C=Nc1ccc2[nH]ncc2c1`: the inhibition was 51.6% (active). Then `COc1ccc2[nH]c3c(=O)n(Cc4ccco4)cnc3c2c1`, with -2.61%; and `CN(C(=O)c1cc2c(=O)n3ccccc3nc2s1)C1CCCCC1`, with 46.3% (active). Consider `Cc1cccc2c1-c1sc(C(=O)NCCCN3CCc4ccccc4C3)cc1CO2`, for which the inhibition was -4.07%. As for `CCOc1ccc2nc(NCCNS(=O)(=O)c3ccccc3)c(C#N)cc2c1`, the figure is 15.8% (active); as for `Cc1cc(C)c2c(n1)sc1c(=O)n(-c3ccccc3)c(=O)[nH]c12`, 62.5% (active). As for `Nc1ccccc1-c1nc2ccncc2[nH]1`, the figure is 0.69%. In the case of `CC(Nc1nc(N2CCOCC2)nc2ccccc12)c1ccccc1` (centres undefined), the inhibition is 31% (active). `Cc1ccc2nc(-c3ccco3)c(Cc3cccc(Cl)c3)n2c1`: the inhibition is 63.6% (active). As for `COCCCNC(=S)NCCNc1nc2cc(C)c(C)cc2cc1C#N`, the figure is 60.5% (active); as for `CCc1ccc(-c2cc(C(=O)NCc3ccco3)c3ccccc3n2)s1`, -5.16%. As for `CN(C(=O)COc1ccccc1)c1nnc(-c2ccncc2)s1`, the figure is 513% [above what the read-out allows, likely interference] (active); as for `CCOC(=O)N1CCN(C(=O)c2cc3c(ccc4ccccc43)oc2=O)CC1`, -8.26%. `O=C(NCc1ccccc1)c1onc(CSc2nc3ccccc3[nH]2)c1C(=O)NCc1ccccc1`: the inhibition is 55.8% (active). Then `Cc1nn(C)c(Oc2ccccc2)c1CCNS(=O)(=O)c1ccc(F)cc1`, with 124% (active); and `Cc1ccc(S(=O)(=O)N2CCN(C(=O)CSc3cc(C)ccc3C)CC2)c(C)c1`, with 108% (active).

As to `O=C(NCCCN1CCOCC1)c1cnn2c(-c3ccccc3)cc(-c3ccccc3)nc12`, the inhibition was 79.2% (active).

Consider `N#CC1(Nc2ccc3c4c(cccc24)CC3)CCCCC1`, for which the inhibition is 103% (active). Then `Fc1ccc(N2N=C(c3cccs3)CC2c2ccco2)c(F)c1` (centres undefined), with -3.03%; and `CCC1C(=O)c2ccccc2N(C)C1=O` (centres undefined), with -6.39%. As for `CCOc1c2ccc(C(=O)NCc3ccc(OC(F)(F)F)cc3)cc2nn1C`, the figure is 79.5% (active); as for `CCCCN(CCCC)CC(O)Cn1c2ccccc2c(=O)c2ccccc21` (centres undefined), 87.8% (active); as for `O=C(Nc1cccc2ccccc12)N1CCN(Cc2ccc3c(c2)OCO3)CC1`, 34.8% (active).

As for `Cc1ccc(-c2nc(C#N)c(NCCCn3ccnc3)o2)cc1`, the inhibition is 34.1% (active).

On to `COC(=O)COc1cc(C)cc2oc(=O)c3c(c12)CCCC3`, for which the inhibition was 105% (active).

Turning to `Cc1ccc(-n2c(=O)c(C#N)cc3c(=O)n4ccccc4nc32)cc1C`, the inhibition is 19.5% (active).

Turning to `COc1ccc(C2NC(=O)c3ccccc3N2)cc1` (centres undefined), the inhibition is 122% (active).

With `C[C@H]1CN([C@@H](C)CO)C(=O)c2cc(Br)cnc2O[C@H]1CN(C)S(=O)(=O)c1cccs1`, the inhibition is 2.73%. Consider `CCc1cc(=O)oc2cc(C)cc(OCC(=O)N3CCC[C@@H]3C(=O)O)c12`, for which the inhibition is 54.6% (active). Then `CC[C@@H](C)[C@H](NC(=O)CCc1c(C)c2cc3c4c(oc3c(C)c2oc1=O)CCCC4)C(=O)O`, with 83% (active); and `CC[C@@H]1Cc2cc(O)ccc2C2=C1c1ccc(O)cc1C[C@H]2CC`, with 79.8% (active). Then `Cc1ccn2c(c1)nc(=O)c1cc(S(=O)(=O)N3CCC(C)CC3)ccc12`, with -0.78%; and `CCCS(=O)(=O)Nc1c(C(=O)O)[nH]c2ccccc12`, with 48.1% (active). Regarding `O=C(NCCN1CCOCC1)c1ccc2c(c1)N(Cc1ccc(Cl)cc1)CCS2`, the inhibition is 48.2% (active). With `COc1ccc(C2CC(c3cccs3)=NN2c2ccc(F)cc2)cc1OC` (centres undefined), the inhibition is 71.1% (active). As for `COc1cccc(NC(=O)CN(C)CC(=O)Nc2ccc3c(c2)CCC3)c1`, the inhibition was 73.6% (active). Then `O=C(NCc1cccc(Cl)c1)C1=CC=CN2CCS(=O)(=O)N=C12`, with -4.53%. As for `CCCCNc1c(-c2cccc(Sc3ccc(OC)cc3)c2)nc2ccccn12`, the figure is 32.5% (active). As for `CN1C(=O)c2ccc(NC(=O)c3c(F)c(F)c(F)c(F)c3F)cc2C1=O`, the figure is 651% [above what the read-out allows, likely interference] (active); as for `Cc1c(Cc2ccccc2)c(=O)oc2cc(OCC(N)=O)ccc12`, 899% [above what the read-out allows, likely interference] (active).

Regarding `O=C(Nc1cccc2ccccc12)N1CCC2(CC1)OCCO2`, the inhibition was 93.7% (active).

Consider `COc1cc(C(F)(F)F)nc2c(Br)c(C(C)(C)C)nn12`, for which the inhibition is 47.7% (active).

On to `O=C(NC1CCN(Cc2ccccc2)CC1)c1cc(Br)c(Br)[nH]1`, for which the inhibition was 764% [above what the read-out allows, likely interference] (active).

Take `CN(C)S(=O)(=O)c1ccc(N/C=C(\[N+](=O)[O-])S(=O)(=O)c2ccccc2)cc1`: the inhibition was -5.04%. As for `COCc1cc(=O)[nH]c2cc(NC(=O)C(F)(F)F)c(C)cc12`, the figure is 67.2% (active); as for `COc1ccccc1NC(=O)COc1ccc(C(=O)OCC(=O)N(C(C)C)C(C)C)cc1OC`, -2.75%. As for `CCOC(=O)Cn1c(=O)n(Cc2ccc(OC)cc2)c(=O)c2cccnc21`, the figure is 730% [above what the read-out allows, likely interference] (active); as for `Cc1nc2c(-c3ccccc3)c(C)[nH]n2c(=O)c1Cl`, 81.2% (active). As to `COc1ccc(C2C3=C(CCCC3=O)N(CC(=O)O)C3=C2C(=O)CCC3)cc1`, the inhibition is 107% (active). Then `CC1(C(=O)NCc2ccco2)Cc2c(-c3ccc4c(c3)OCO4)ccnc2O1` (centres undefined), with -4.87%. Take `CN(CCNC(=O)c1cc2c(-c3ccccc3F)nn(C)c2s1)C1CCCCC1`: the inhibition was 183% (active). As for `CCCn1c(=O)c(-c2ccccc2)c(O)c2ccccc21`, the figure is 75.9% (active). Turning to `CCNC(=S)Nc1ccc2c(c1)c(=O)n(C)n2Cc1ccc(Cl)cc1`, the inhibition is -3.99%. Then `CC1=CC2=NC(=O)CC(C)(C(=O)N(CC(=O)NC(C)(C)C)Cc3ccccc3)N2C=C1` (centres undefined), with 4.57%; and `CN1c2ccc(C=O)c3c(C=O)ccc(c23)N(C)C1(C)C`, with 19.9% (active); and `CN(CCc1ccccn1)S(=O)(=O)c1ccc2c3c(cccc13)C(=O)N2`, with 103% (active).

Consider `COc1cc(/C=C/c2ccc(/C=C/c3cc(OC)c(OC)c(OC)c3)cc2)cc(OC)c1OC`, for which the inhibition was 11.4% (active). Consider `COc1nc(N=C(N)N)nc2c(C)cccc12`, for which the inhibition was 83.6% (active).

As to `CC1(C)CC(=O)c2cc(OCC(=O)NCC3CCCO3)ccc2O1` (centres undefined), the inhibition is -4.8%.
